# PubChem BioAssay (NCI)
# The panel holds about 79,000 compounds, 15% with a hit somewhere; the sample as a whole holds those more often. A number with no mark means an inactive call. Calls of active or inactive are those of the source. No stated cut-off is given here; in the data, active means growth inhibition above about 70%; inactive means the rest.
# Assays:
# [1] = NCI Yeast Anticancer Drug Screen. Data for the rad50 strain (AID 155);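 further: 0% = growth of vehicle-only cultures of the same strain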; details: S. cerevisiae rad50 strain growth inhibition, active compounds read high
# Summary of the method: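 Readout: growth inhibition relative to vehicle-treated cultures. Compound exposure was carried out in a genetically defined yeast strain deficient in DNA damage repair.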
# [2] = NCI Yeast Anticancer Drug Screen. Data for the mec2-1 strain (AID 157); details: S. cerevisiae mec2-1 strain, active compounds read high
# Summary of the method: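 Mutant yeast (mec2-1) grown with compound; growth inhibition relative to vehicle control reported.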
# [3] = NCI Yeast Anticancer Drug Screen. Data for the sgs1 mgt1 strain (AID 161);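 further: 0% = growth of cultures given vehicle only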; details: S. cerevisiae sgs1 mgt1 strain, active compounds read high
# Summary of the method: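 Percent growth inhibition was derived by comparing compound-exposed mutant yeast with vehicle-exposed cultures. The strain carries alterations in DNA damage repair.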
# [4] = NCI Yeast Anticancer Drug Screen. Data for the cln2 rad14 strain (AID 165);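 further: 0% = growth equal to vehicle treated cultures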; details: S. cerevisiae cln2 rad14 strain, active compounds read high
# Summary of the method: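 Readout is yeast growth inhibition versus vehicle-treated controls, using a strain with cln2 and rad14 alterations exposed to compound.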
# [5] = NCI Yeast Anticancer Drug Screen. Data for the bub3 strain (AID 167); details: S. cerevisiae bub3 mutant strain, active compounds read high
# Summary of the method: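 Readout: yeast growth inhibition, expressed relative to vehicle-only wells. The test organism is a mutant strain from a panel with lesions in DNA repair or checkpoint genes.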
# [6] = NCI Yeast Anticancer Drug Screen. Data for the mlh1 rad18 strain (AID 175); details: S. cerevisiae mlh1 rad18 strain growth inhibition, active compounds read high
# Summary of the method: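 Genetically defined yeast (DNA repair-deficient) exposed to compounds; growth inhibition determined relative to vehicle.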
# [7] = at 5.0 µM (retest, dose inferred, filed as 0.5)
# [8] = at 50.0 µM (retest, dose inferred, filed as 5.0)
SMILES,"growth inhibition [1, 7] [%]","growth inhibition [1, 8]",growth inhibition ([1]; at 50.0 µM),"growth inhibition [2, 7] [%]","growth inhibition [2, 8]",growth inhibition ([2]; at 50.0 µM),"growth inhibition [3, 7] [%]","growth inhibition [3, 8]",growth inhibition ([3]; at 50.0 µM),"growth inhibition [4, 7] [%]","growth inhibition [4, 8]",growth inhibition ([4]; at 50.0 µM),"growth inhibition [5, 7] [%]","growth inhibition [5, 8]",growth inhibition ([5]; at 50.0 µM),"growth inhibition [6, 7] [%]","growth inhibition [6, 8]",growth inhibition ([6]; at 50.0 µM)
CCCC[N-]CC(O)C[NH-].O=C(O)CC(=O)O.[Pt+2] (stereo unspecified),2,6%,11.6%,-10,-23%,23.2%,1,6%,22.2%,1,7%,80% (active),3,4%,0.55%,0,-7%,29.9%
NSc1ccccn1,7,74% (active),90.4% (active),9,93% (active),93.5% (active),11,79% (active),97.8% (active),29,84% (active),89.7% (active),3,92% (active),99% (active),4,85% (active),96.7% (active)
CCCCOc1ccc(-c2c(COC(=O)NC)c(COC(=O)NC)c(C)n2C)cc1,23,94% (active),85.3% (active),14,97% (active),89.5% (active),21,99% (active),90% (active),19,85% (active),89% (active),17,99% (active),87.3% (active),20,96% (active),88.2% (active)
CCN(CC)CCCNc1nc(NCCCN(CC)CC)c2nc(-c3ccccc3)c(-c3ccccc3)nc2n1,-3,93% (active),66.5%,2,93% (active),61.4%,-2,94% (active),63.8%,0,47%,77.4% (active),-4,92% (active),56.1%,-6,94% (active),98.5% (active)
CC(C)(C)CC(C)(C)c1ccc(O)c(Cl)c1,-3,93% (active),99.1% (active),-3,90% (active),76.5% (active),-2,50%,91.2% (active),-6,86% (active),49.9%,-4,90% (active),78.4% (active),-4,95% (active),99.5% (active)
CC(=O)NC1CCCCC1CC1CCCCC1 (stereo unspecified),-146,-23%,19.2%,-48,-44%,20.1%,-63,-32%,35.8%,-57,-52%,79.2% (active),-68,-49%,24%,-125,-138%,16.9%
Oc1ccc(/C=N/NC(=S)NC2CC3CC2C2C=CCC32)c(O)c1 (stereo unspecified),46,96% (active),87.8% (active),33,97% (active),90.8% (active),49,98% (active),92.5% (active),26,98% (active),89.3% (active),28,52%,90.3% (active),65,96% (active),90% (active)
[N-]=[N+]=Nc1ccc(SN2C(=O)c3ccccc3C2=O)cc1,29,98% (active),90.7% (active),23,95% (active),88.4% (active),6,98% (active),92.5% (active),3,67%,63.1%,1,44%,95.4% (active),10,95% (active),73.3% (active)
N#Cc1ccc([N+](=O)[O-])cc1C#N,-155,97% (active),99.2% (active),-46,97% (active),99.8% (active),-56,98% (active),99.6% (active),-50,96% (active),97.6% (active),-66,98% (active),97.6% (active),-135,98% (active),99.5% (active)
COc1ccc(C2=C(Cl)C(=O)N(c3ccc(Cl)cc3)C(=O)C2(Cl)Cl)cc1,12,95% (active),93.2% (active),3,97% (active),98.2% (active),13,96% (active),97.1% (active),-10,91% (active),63%,-3,95% (active),93.2% (active),9,94% (active),96% (active)
CC/C(=C(\CC)c1ccc(OCCN2CCOCC2)cc1)c1ccc(OCCN2CCOCC2)cc1,47,63%,82.8% (active),36,62%,70.5% (active),67,88% (active),89% (active),62,64%,83.5% (active),59,68%,79.9% (active),30,72% (active),87.8% (active)
CCC=Nc1c(O)cc(-c2ccccc2)n(C)c1=O,36,71% (active),73.2% (active),35,75% (active),11.9%,40,92% (active),70.8% (active),35,45%,16.3%,35,93% (active),70% (active),47,94% (active),60.5%
